Dicer inh: inhibitors of human Dicer processing of pre-microRNA; z-score at 25 µM; AID 1347074; cat-ELCCA pre-miR-21 Dicer processing, chemiluminescence; stronger effect = higher value; 6% of 47,000 active; Q9UPY3; in the data active = z-score above about 3, passing the limit was not always enough;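 note: higher signal means more uncleaved substrate so more Dicer inhibition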
Target sequence (Q9UPY3 whole entry, looked up): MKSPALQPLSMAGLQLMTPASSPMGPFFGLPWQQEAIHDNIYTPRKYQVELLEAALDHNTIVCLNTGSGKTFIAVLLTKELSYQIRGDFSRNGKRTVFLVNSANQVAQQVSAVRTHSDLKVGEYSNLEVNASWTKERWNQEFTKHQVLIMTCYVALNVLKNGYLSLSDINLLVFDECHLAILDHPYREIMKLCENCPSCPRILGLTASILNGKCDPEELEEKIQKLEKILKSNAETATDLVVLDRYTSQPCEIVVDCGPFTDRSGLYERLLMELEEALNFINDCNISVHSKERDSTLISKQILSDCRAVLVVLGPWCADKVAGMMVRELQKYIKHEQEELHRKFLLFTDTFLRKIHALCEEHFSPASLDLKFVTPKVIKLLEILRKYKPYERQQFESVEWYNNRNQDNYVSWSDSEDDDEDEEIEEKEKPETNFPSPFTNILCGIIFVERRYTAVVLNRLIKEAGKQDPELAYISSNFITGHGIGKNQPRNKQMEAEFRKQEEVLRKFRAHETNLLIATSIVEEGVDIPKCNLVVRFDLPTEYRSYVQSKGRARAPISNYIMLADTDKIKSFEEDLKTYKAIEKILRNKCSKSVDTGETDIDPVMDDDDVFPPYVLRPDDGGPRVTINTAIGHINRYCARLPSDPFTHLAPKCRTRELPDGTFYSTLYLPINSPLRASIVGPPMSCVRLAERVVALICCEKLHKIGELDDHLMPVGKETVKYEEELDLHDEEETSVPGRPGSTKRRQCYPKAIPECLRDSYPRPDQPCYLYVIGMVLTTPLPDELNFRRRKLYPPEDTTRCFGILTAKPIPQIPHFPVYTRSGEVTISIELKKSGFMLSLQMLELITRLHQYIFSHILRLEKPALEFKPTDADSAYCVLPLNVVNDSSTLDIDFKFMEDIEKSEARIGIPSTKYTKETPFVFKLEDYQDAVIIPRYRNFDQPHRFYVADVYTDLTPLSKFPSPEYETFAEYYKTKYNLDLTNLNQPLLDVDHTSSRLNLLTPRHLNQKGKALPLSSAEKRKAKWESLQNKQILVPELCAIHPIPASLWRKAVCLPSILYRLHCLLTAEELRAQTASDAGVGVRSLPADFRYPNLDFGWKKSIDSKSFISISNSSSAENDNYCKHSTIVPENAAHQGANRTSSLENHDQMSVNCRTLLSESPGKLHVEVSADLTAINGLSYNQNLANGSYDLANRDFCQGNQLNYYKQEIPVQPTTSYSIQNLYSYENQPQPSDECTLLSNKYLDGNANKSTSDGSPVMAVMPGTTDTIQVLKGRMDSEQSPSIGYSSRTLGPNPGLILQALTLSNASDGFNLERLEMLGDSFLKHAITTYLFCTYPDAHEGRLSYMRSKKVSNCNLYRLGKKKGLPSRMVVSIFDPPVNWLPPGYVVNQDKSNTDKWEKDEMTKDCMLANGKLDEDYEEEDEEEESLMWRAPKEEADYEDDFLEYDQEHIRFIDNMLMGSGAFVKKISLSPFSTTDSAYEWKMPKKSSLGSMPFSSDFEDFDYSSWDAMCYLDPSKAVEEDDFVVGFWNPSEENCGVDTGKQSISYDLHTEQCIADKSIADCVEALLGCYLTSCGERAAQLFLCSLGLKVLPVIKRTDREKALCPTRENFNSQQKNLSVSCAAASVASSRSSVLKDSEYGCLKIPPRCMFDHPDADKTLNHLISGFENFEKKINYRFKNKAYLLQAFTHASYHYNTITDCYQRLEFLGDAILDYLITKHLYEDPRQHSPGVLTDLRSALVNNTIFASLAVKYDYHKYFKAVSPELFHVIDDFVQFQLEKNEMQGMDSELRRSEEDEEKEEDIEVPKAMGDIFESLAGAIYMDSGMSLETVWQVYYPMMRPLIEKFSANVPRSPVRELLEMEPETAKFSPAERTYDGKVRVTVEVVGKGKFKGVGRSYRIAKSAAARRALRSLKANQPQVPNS
Large screens that a line does not name were inactive. This excerpt belongs to a sample that is enriched for hits.

Cc1cc(OCc2nc(-c3ccccn3)no2)ccc1Cl	none
O=C(CSCC(=O)c1ccc(Br)cc1)c1ccc(Br)cc1	none
CC(C)(C)NC(=O)CSc1nnc(NC(=O)Cn2c(=O)oc3ccccc32)s1	none
O=C(O)c1cc2ccc3ccccc3c2s1	Dicer inh 4.1
COc1cc2c(cc1OC)C(c1ccc(F)cc1)C1=C(CC(C)(C)CC1=O)N2 (stereo not given)	none
CCOc1ccc(C2C(C(=O)OCCSCC)=C(C)NC3=C2C(=O)CCC3)cc1 (stereo not given)	none
CC(C)OC(=O)CSc1nnc(-c2ccc(Br)cc2)o1	none
O=C(Nc1ccc(S(=O)(=O)N2CCCC2)cc1)C1c2ccccc2Oc2ccccc21	none
O=C(C1CC1)N1c2ccccc2CCc2ccccc21	none
COc1ccccc1Nc1n[nH]c(=S)s1	none
O=C(CCSc1nnc(NC(=O)Cn2c(=O)oc3ccccc32)s1)Nc1ccccc1	none
COc1cc(C)nc(SCC(N)=O)n1	none
CC(C)CCNC(=O)Cn1cnc2c1c(=O)n(C)c(=O)n2C	none
CC(C)S(=O)(=O)c1csc(NC(=O)Nc2c(Cl)cc(Cl)cc2Cl)c1Cl	none
O=S(=O)(Nc1ccc2c(c1)OCCO2)c1cc(S(=O)(=O)c2ccccc2)cs1	none
CC1(C)CC(=O)C2=C(C1)Nc1ccccc1NC2c1cc(Cl)ccc1O (stereo not given)	Dicer inh 3.9
O=C(O)CCC(=O)N1CCc2c([nH]c3ccccc23)C1C(F)(F)F (stereo not given)	none
O=c1[nH]cc(NCc2ccccc2)c(=O)[nH]1	none
Cc1ccc(C)c(OCc2nc(-c3cccs3)no2)c1	none
CCCCc1n(CC(=O)c2ccccc2)c2ccccc2[n+]1C	none
C=CCn1cnnc1C(CCC(C)C)CC(C)(C)O (stereo not given)	Dicer inh 3.8
O=C(c1ccncc1)N1CCN(Cc2ccco2)CC1	none
CC(=O)CSc1nc(Nc2ccccc2)c2cnn(-c3ccccc3)c2n1	none
O=C1CCC(c2ccccc2)C(O)=C1C=Nc1ccc(Cl)cc1 (stereo not given)	none
CCc1nc2ccccc2nc1N1CCN(C(=O)Nc2ccccc2)CC1	none
CC1CCN(Cc2c(O)ccc3c2oc(=O)c2ccccc23)CC1	Dicer inh 3.5
COc1ccccc1NC(=O)Nc1ccccc1OC	none
CCOC(=O)c1cc(CC)sc1NC(=O)c1ccccc1F	none
Cn1ccnc1SCC(=O)Nc1ccccc1	none
C#CCOc1cccc2oc(CCC)cc(=O)c12	none
O=C(Cn1cc(C(=O)c2cccs2)c2ccccc21)NC1CCCC1	none
N#Cc1ccsc1NC(=O)CSCC(=O)O	none
c1ccc(-c2nc(NCCCN3CCOCC3)c3ccccc3n2)cc1	none
CSc1ccccc1NC(=O)CSc1nc(-c2ccco2)cc(C(F)(F)F)n1	none
CCSCCOC(=O)C1=C(C)NC2=C(C(=O)CC(c3ccccc3)C2)C1c1cccc(F)c1 (stereo not given)	Dicer inh 3.7
O=S(=O)(c1ccc2ccccc2c1)N1CC=C(c2ccccc2)CC1	none
COC(=O)C1=C(C)N=c2s/c(=C/c3ccc4c(c3)OCO4)c(=O)n2C1c1ccccc1 (stereo not given)	none
N#CC(C#N)C(CC(=O)c1ccccc1)c1ccccc1 (stereo not given)	Dicer inh 4.16
Cc1ccc(C(=O)CSc2nc(C)cc(=O)[nH]2)cc1	Dicer inh 4.6
Oc1ccc(O)c(Sc2nnnn2-c2ccccc2)c1	Dicer inh 3.16
COc1ccccc1N1CCN(C(=O)C(C)Nc2ccccn2)CC1 (stereo not given)	none
Cc1onc(-c2ccccc2Cl)c1C(=O)N1CCOC(c2ccccc2)C1C (stereo not given)	none
CCOc1ccc(C)cc1S(=O)(=O)Nc1ccc(Cl)cn1	Dicer inh 4.6
CC1CN(Cc2c(O)ccc3c(=O)c(-c4ccccc4)coc23)CC(C)O1 (stereo not given)	none
O=C(Cn1c(NCCO)nc2ccccc21)c1ccco1	none
Cc1nc(-c2cccs2)sc1C(=O)NNC(=O)Nc1ccc(Cl)cc1	none
c1ccc(-c2csc3ncnc(N4CCN(Cc5ccc6c(c5)OCO6)CC4)c23)cc1	Dicer inh 4.7
N#Cc1ccc(CSC2=NCCCN2)cc1	none
Clc1ccc2nc(-c3ccco3)cc(-c3ccccc3)c2c1	none
Cn1c(-c2cc(Br)cs2)nc(=O)c2ccccc21	none
Nc1nc(-c2cccs2)cs1	none
